Screening data: PubChem, National Center for Advancing Translational Sciences (NCATS)
HT1080 IDH1KD tx: HT-1080 IDH1 knockdown cell toxicity (counter line); HT-1080 IDH1 knockdown viability, ATP luminescence, 48 h; Potency, µM (top dose mostly 46.1 µM), for inactives: at the top dose activity, negative = toxicity, most hits filed as cytotoxic; 2% of 360,000 active;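 further: potency means the concentration at half of the fitted maximal effect; 0% = DMSO wells and -100% = cell-free medium wells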
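CellTiter-Glo luminescence after 48 h compound exposure at 37 degrees C of IDH1-knockdown HT-1080 cells in 5% FBS RPMI. %Activity scaled between DMSO wells and cell-free media wells, with curves fitted and assigned curve classes.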
TDP1 cell noCPT: qHTS for Inhibitors of human tyrosyl-DNA phosphodiesterase 1 (TDP1): qHTS in cells in absence of CPT. DT40 Tdp1-/- hTDP1 cells, no CPT, ATP luminescence, 48 h. Potency, µM (titrated, usually from 46.2 µM), for inactives: at the highest dose activity change, negative = growth inhibition, most hits filed as inhibitors. 15% of 420,000 active. AID 686978, 2013; further: potency means the concentration at half of the fitted maximal effect; nearly all actives have a fitted effect of over 55% in size
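Readout: luminescence from CellTiter-Glo after 30 min in the dark at RT. Cells: DT40 Tdp1-/- with stable hTDP1, 400/well. Exposure: compounds alone, ≥48 hr, 37 °C.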
IL-1B inflam inh: inflammasome signaling inhibition, IL-1 beta readout; THP-1 LPS/ATP IL-1B secretion, AlphaLISA, 16 h; stronger effect = lower value; AID 743279; activity change, % at 57.5 µM; 4.7% of 360,000 active; in the data active means activity change below about -50%; inconclusive means mostly about -30% to -49%
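THP-1 cells pretreated 1 hr with compounds (up to 57.5 uM final), then stimulated with LPS (250 ng/mL final) plus ATP (1.25 mM final); secreted IL-1B measured by AlphaLISA after 16 hr, decreased signal indicating inhibition.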
HT1080NT lethal: kills 2HG-producing HT-1080-NT fibrosarcoma cells | HT-1080-NT fibrosarcoma viability, CellTiter-Glo ATP luminescence, 48 h | Potency, µM (series often up to 46.1 µM), for the others: at the highest dose activity, negative = less viability, hits mostly cytotoxic | 1.6% of 360,000 active | AID 686970;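 further: NT is the 2HG producing partner of a matched IDH1 knockdown line; potency means the concentration at half of the fitted maximal effect; 0% = DMSO-treated cells and -100% = media-only wells without cells; nearly all actives have a fitted effect of over 55% in size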
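Viability by CellTiter-Glo luminescence after 48 h compound exposure at 37C of HT-1080-NT cells (750/well, RPMI, 5% FBS). % activity scaled between DMSO wells and medium-only wells, then curve-fitted and categorized by curve class.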
12-LOX inh: ALOX12 (human) lipoxygenase inhibition; Potency, µM (highest dose often 108 µM), for the others: at the top dose activity change, negative = inhibition, usual class: inhibitors; purified 12hLO, xylenol orange hydroperoxide absorbance; 1.1% of 580,000 active; AID 1671190; further: potency means the concentration at half of the fitted maximal effect
Target sequence (P18054 whole entry, looked up): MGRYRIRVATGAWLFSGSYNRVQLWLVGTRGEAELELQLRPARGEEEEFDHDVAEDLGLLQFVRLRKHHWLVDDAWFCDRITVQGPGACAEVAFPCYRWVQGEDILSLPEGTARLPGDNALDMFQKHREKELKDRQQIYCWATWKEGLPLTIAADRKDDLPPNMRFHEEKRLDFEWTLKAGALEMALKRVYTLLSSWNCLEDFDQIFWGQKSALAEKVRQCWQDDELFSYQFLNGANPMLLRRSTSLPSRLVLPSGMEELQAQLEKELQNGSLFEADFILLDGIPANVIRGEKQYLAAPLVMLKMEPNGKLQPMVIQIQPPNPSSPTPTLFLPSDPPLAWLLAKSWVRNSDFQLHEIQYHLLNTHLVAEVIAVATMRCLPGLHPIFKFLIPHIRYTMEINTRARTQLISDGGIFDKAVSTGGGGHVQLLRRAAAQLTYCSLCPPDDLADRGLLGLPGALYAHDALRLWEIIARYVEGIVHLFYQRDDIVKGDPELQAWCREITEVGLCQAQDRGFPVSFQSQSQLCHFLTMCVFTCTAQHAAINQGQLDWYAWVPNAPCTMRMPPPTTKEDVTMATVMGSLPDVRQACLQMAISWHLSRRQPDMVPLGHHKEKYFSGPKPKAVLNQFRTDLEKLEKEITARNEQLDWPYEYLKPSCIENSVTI
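Hydroperoxide product was detected by ferrous iron/xylenol orange as the 573 to 405 nm absorbance ratio. Arachidonic acid at 40 uM (final) was turned over for 30 min at room temperature by 150 nM human 12hLO, pH 7.0 Hepes buffer, after 15 min compound preincubation.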
TDP1 cell CPT: DT40-hTDP1 cell growth loss with CPT | AID 686979 | chicken DT40 Tdp1-/-;hTDP1 cells + 20 nM CPT, ATP luminescence, 48 h | 12% of 420,000 active | Potency, µM (series often up to 46.2 µM), for inactives: at the highest dose activity change, negative = growth inhibition, most hits filed as inhibitors; further: potency means the concentration at half of the fitted maximal effect; nearly all actives have a fitted effect of over 55% in size
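Chicken DT40 Tdp1-/- cells stably complemented with human TDP1 were seeded at 400 cells/well in medium containing 20 nM camptothecin, exposed to pin-transferred compounds, and grown at 37 °C for at least 48 hr. Viability was read as ATP luminescence.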
* = called active by the depositor; ? = inconclusive; · = no result given; [ ] = remark or other dose. This is one part of a sample in which hits are shown more often than they occur. Unless noted, the call rests on the fitted dose curve; in most records, active means well fitted curve in the direction sought with a large enough effect; inconclusive means small, poorly fitted or top-dose-only effect, or another doubt; inactive means no such curve, though single readings can be large; an effect the other way counts as inactive or inconclusive. Unless noted, on the % scale 0 is the no-effect control and ±100 the full control effect.

SMILES	HT1080 IDH1KD tx	TDP1 cell noCPT	IL-1B inflam inh	HT1080NT lethal	12-LOX inh	TDP1 cell CPT
Cc1ccc(NC(=O)Nc2cccs2)c(C)c1	·	?	·	·	1%	15µM*
Cc1ccc(NC(=O)c2ccc([N+](=O)[O-])o2)c(C)c1	?	?	-68*	-1%	-5%	23µM*
COc1ccc(-c2nn3c(-c4ccccc4)nnc3s2)cc1	-22%	?	-55*	-19%	-15%	?
CN(C)S(=O)(=O)c1cccc(NC(=S)Nc2ccc(Cl)cc2Cl)c1	-1%	16µM*	-5	13%	0%	?
CCOc1ccc(S(=O)(=O)N(C)CC(=O)N2CCOCC2)cc1	·	·	·	·	11%	·
O=C(Cn1nnc2c(cnn2-c2ccccc2)c1=O)NCc1cccs1	?	23µM*	18	?	-24%	?
CCOc1ccc(-c2cnc(-c3cnc(CC)nc3)[nH]2)cc1OCC	·	·	·	·	6%	·
O=C(N/N=C/c1cc(Br)cc(Br)c1O)c1ccncc1	?	0.65µM*	164	?	?	2.6µM*
COc1ccccc1N(C)S(=O)(=O)c1ccc(C(=O)Nc2ccc(C(N)=O)cc2)cc1	-4%	?	19	0%	-2%	?
Cc1ccc(CC(=O)NCc2ccccn2)cc1	·	·	·	·	23%	·
CC(C)(C)SCC(=O)Nc1cccc(CN2CCCC2)c1	·	·	·	·	12%	·
O=C(NCc1nc(-c2cccs2)no1)c1ccc2c(c1)OCCO2	·	·	·	·	-1%	·
CCC(C)NC(=O)Cn1cnc2sc(C)c(S(=O)(=O)N3CCN(c4ncccn4)CC3)c2c1=O (configuration not stated)	1%	2%	4	16%	-9%	8%
CCOC(=O)C1=CCN(S(=O)(=O)c2ccccc2Cl)C1c1ccc(C)cc1 (configuration not stated)	-4%	18µM*	20	0%	-10%	26µM*
CCCNC(=O)c1cccc2c1CCN2S(=O)(=O)c1cccc(C)c1	·	·	·	·	-2%	·
CN1CCN(C(CNC(=O)C(=O)Nc2ccc(F)cc2F)c2ccc3c(c2)OCO3)CC1 (configuration not stated)	·	-24%	·	·	-1%	-11%
O=[S+]([O-])(c1ccccc1)N1CC2(COCCN(Cc3ccccc3)C2)C1	·	·	·	·	-1%[176 µM]	·
COc1ccc(COC(=O)C2=C(C)NC(=O)NC2c2ccc(F)cc2)cc1 (configuration not stated)	-18%	?	-52*	-27%	-30%	?
COc1ccc(C(C)=O)cc1COC(=O)Cc1ccc(Cl)cc1Cl	·	·	·	·	-4%	·
COC(=O)Cn1c(=NC(=O)c2cc(-c3cccs3)nc3ccccc23)sc2cc(S(N)(=O)=O)ccc21	?	9.2µM*	-12	-19%	-26%	?
O=C(NCCOCCn1c(=O)oc2ccccc21)Nc1ccc(F)cc1	·	?	·	·	-18%	16µM*
Cc1cccc2nc(CNC(=O)CN3Cc4ccccc4OC(c4ccccc4F)C3)cn12 (configuration not stated)	·	-26%	·	·	14%	7%[9.04 µM]
CC(C)(C)c1cc(NCc2ccccn2)n2ncc(-c3ccccc3)c2n1	21µM*	4.6µM*	0	?	5%	2.6µM*
CC(C)(C)c1ccc(C(=O)Nc2ccc(C(=O)N3CCCC3)cc2)cc1	-21%	23µM*	-2	-4%	-14%	21µM*
Cc1cc(C(=O)CN2C(=O)c3ccccc3S2(=O)=O)c(C)n1-c1ccccc1	-7%	23µM*	-28	1%	?	21µM*
SMILES	HT1080 IDH1KD tx	TDP1 cell noCPT	IL-1B inflam inh	HT1080NT lethal	12-LOX inh	TDP1 cell CPT
O=C(NCc1ccc(F)cc1)c1n[nH]c(=O)c2ccccc12	·	·	·	·	-54%	·
CC(=O)N1c2ccc(S(=O)(=O)N(C)Cc3ccccc3)cc2CC1C (configuration not stated)	8%	21µM*	-15	14%	8%	-20%
CN1CCCC2(C1)CN(Cc1cccnc1)c1ccc(C(=O)Nc3ccccc3)cc12 (configuration not stated)	·	·	·	·	15%[176 µM]	·
CC(C)=CCCC1(C)C=Cc2c(c(C)cc3c2[nH]c2cc(O)ccc23)O1 (configuration not stated)	?	16µM*	-74*	?	?	?
Cc1ccc(NC(=S)NCCc2ccc(F)cc2)cc1C	·	·	·	·	-3%	·
Cc1ccc(S(=O)(=O)N2CCCN(c3nc4cc(C)ccc4cc3C#N)CC2)cc1	-3%	?	31	16%	5%	?
Cc1ccc(OCc2nnc(SCc3cc(=O)[nH]c4ccccc34)n2-c2ccccc2)cc1	?	23µM*	?	16µM*	-18%	?
C=CCn1c(O)c(N=Nc2ccccc2O)c2ccccc21	-23%	18µM*	?	-14%	?	?
COCc1ccc(C(=O)NCC2COc3c(cccc3OC)C2)s1 (configuration not stated)	·	·	·	·	34%	·
O=C(Cc1ccc(Br)cc1)NCc1ccccc1	2.9µM*	2.1µM*	33	8.2µM*	43%	2.9µM*
O=C(NNc1nc(Nc2ccccc2)nc(N2CCOCC2)n1)Nc1ccc(Cl)cc1	?	?	21	?	-11%	21µM*
CN(Cc1ccccc1)S(=O)(=O)c1ccc(Cl)c(C(=O)NCCCN2CCOCC2)c1	8%	?	22	3%	-8%	-9%
Cc1nc([N+](=O)[O-])c(Sc2nc3ccc([N+](=O)[O-])cc3[nH]2)n1Cc1ccccc1	-10%	8.2µM*	-76*	-14%	-13%	9.2µM*
Brc1ccc(C2C3=C(Nc4ncnn42)c2ccccc2OC3c2ccncc2)cc1 (configuration not stated)	?	?	?	?	-29%	?
O=S(=O)(NC[C@H]1O[C@@H](CO)[C@@H](O)[C@H]1N1CCN(c2ccccc2)CC1)c1ccc(F)cc1	·	·	·	·	22µM*	·
O=C(Nc1cccc(-c2cnc3ccccc3n2)c1)c1cccc(NC(=O)c2ccco2)c1	?	15µM*	60	?	0%	6.5µM*
COc1cccc(-c2nnc3sc(C4CCCCC4)nn23)c1	-6%	21µM*	-93*	1%	-19%	18µM*
CCn1c(=O)c(=O)[nH]c2cc(C(=O)N3CCN(C(=O)C4CC4)CC3)ccc21	·	·	·	·	6%	·
COc1ccc(/C=C/C(=O)c2cc(F)ccc2OC(=O)c2ccccc2)cc1OC	1.6µM*	0.41µM*	?	?	13%	0.41µM*
CCCCCCCCCCCC(=O)N/N=C/C(C)=C/c1ccc(C(C)(C)C)cc1	·	·	·	·	0%	·
CCOC(=O)C1(CCOC)CCN(Cc2ccc(COC)o2)CC1	2%	-29%	10	-4%	-1%	0%
